Source: PubChem BioAssay (several laboratories)
GDH-TPI inh – inhibits GDH-TPI coupling enzymes, artifact for Mtb FBA screen | GDH-TPI coupled enzyme counterscreen, NADH absorbance | inhibition, % at 4.8 µM | 1.2% of 360,000 active; in the data active = inhibition above about 30%;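 note: 0% = DMSO wells and 100% = wells lacking the enzyme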
Mtb FBA inh – inhibits M. tuberculosis FBA enzyme. 2.3% of 360,000 active. P9WQA3. purified M. tuberculosis FBA, fluorescence read-out. inhibition, % at 1 µM. AID 588726; in the data active = inhibition above about 27%;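 note: 0% = vehicle and 100% = reference inhibitor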
RecA splice inh – inhibitors of M. tuberculosis RecA intein splicing; 0.75% of 290,000 active; P9WHJ3; cell-free RecA intein splicing, fluorescence; inhibition, % (no concentration beside the values); in the data active = inhibition above about 30%;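 note: 0% = vehicle wells and 100% = reference inhibitor control wells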
PrPC surface inh – reduces human prion protein on the cell surface; P04156; cell surface PrPC, TR-FRET read-out; inhibition, % at 13.8 µM; 0.43% of 370,000 active; AID 720596; in the data active = inhibition above about 24%; note: 0% = median of the test wells and 100% = reference compound wells
BJeLR viability – BJeLR cell viability loss; 0.17% of 300,000 active; BJeLR (HRASV12) viability, CellTiter-Glo ATP luminescence, 48 h; AID 1554; inhibition, % (concentration not given with the values); in the data active = inhibition above about 50%
The depositor's hits bear a star; x = no result given; + = active, no number. Most compounds without a hit are left out; they make up all but 4.2% or so of the library.

SMILES | GDH-TPI inh | Mtb FBA inh | RecA splice inh | PrPC surface inh | BJeLR viability
COC(=O)c1sc(-c2ccc(Cl)cc2)cc1NC(=O)COCC(=O)O | 34.7* | 13.6 | 1.1 | -16.2 | -3.6
Cc1cccc(C2=NN(c3ccc(Br)cc3)[C@@H](C(=O)N3CCOC3=O)[C@@H]2c2ccc(F)cc2)c1 | 10.8 | 42.5* | -48.1 | 4.0 | 9.4
CC1(C(=O)Nc2ccc3c(c2)OCO3)Cc2c(-c3ccc4c(c3)OCO4)ccnc2O1 (centres undefined) | 0.0 | 20.3 | x | 8.1 | x
Cc1c(NC(=O)C2CCCN(S(=O)(=O)c3ccc(Br)s3)C2)c(=O)n(-c2ccccc2)n1C (centres undefined) | x | x | x | 10.4 | x
CCCc1cc(=O)oc2c3c(cc(OCC(=O)N4CCC(C(=O)O)CC4)c12)OC(C)(C)CC3 | 20.1 | + | x | 2.3 | x
CN(C)/C=C/C(=O)c1ccc(Cl)c([N+](=O)[O-])c1 | 31.1* | -1.6 | 4.3 | -6.1 | -3.5
CC(=O)Nc1nnc(-c2ccco2)o1 | -10.8 | -0.1 | -6.6 | -1.4 | 13.6
O=S(=O)(c1ccc(F)cc1)N1CCC(c2nc3ccccc3o2)CC1 | x | x | x | -9.8 | x
CC1CC(C)CN(C(=O)c2ccc3c(c2)N(Cc2ccccc2)CCS3)C1 (centres undefined) | 7.9 | 10.0 | 35.4* | x | -10.9
COc1ccc2cc3[n+](cc2c1O)CCc1cc2c(cc1-3)OCO2 | x | x | x | -15.8 | x
COc1cccc(Cn2cc(COC(=O)NCCc3c[nH]c4ccccc34)nn2)c1 | x | x | x | 15.0 | x
COc1ccccc1Cc1c(-c2ccc(F)cc2)nc2c3ccccc3ccn12 | x | x | x | -3.1 | x
O=C1/C(=C\c2cc(Cl)c(O)c(Cl)c2)SC(=S)N1Cc1ccccc1 | 5.0 | 2.1 | 23.0 | -0.4 | 16.3
Nc1ccc2nc[nH]c2c1 | -4.4 | 2.8 | 48.8* | -8.1 | 5.2
COc1cccc(Cn2cc(COC(=O)NCCc3ccccc3)nn2)c1 | x | x | x | 5.4 | x
Cc1c(CCC(=O)NC2CC2)c(=O)oc2c(C)c(O)ccc12 | 20.6 | + | -125.9 | x | -6.7
Brc1ccc(CN2CCN(c3ncc(Cc4ccccc4)cn3)CC2)cc1 | x | x | x | -5.0 | x
O=C(O)c1ccc(/C=C(\c2nc3ccccc3[nH]2)c2nc3ccccc3s2)cc1 | 65.0* | -0.7 | 38.9* | -17.9 | -4.3
COC(=O)[C@]12CCCCC=C1N(Cc1ccc3c(c1)OCO3)C(=O)[C@H](CC(=O)NCC1CCCCC1)C2 | x | x | x | 3.9 | x
O=C(O)c1cccc(Cn2c(Cl)c(/C=N/NC(=O)c3cccc(O)c3)sc2=O)c1 | 49.8* | 4.2 | 4.2 | -2.5 | 10.8
Cc1ccc(CN2CCSc3ccc(C(=O)NC4CCN(Cc5ccccc5)CC4)cc32)cc1 | 9.2 | 10.3 | -2.4 | 4.5 | 11.0
CN1N=C2c3ccccc3CCC2C1c1ccc(F)cc1 (centres undefined) | 0.0 | 0.2 | -2.6 | 1.6 | -8.3
Cn1c(CSc2ncccn2)nnc1SCC(=O)N1CCCCC1 | 0.6 | 0.6 | 0.5 | 18.6 | -18.7
Cc1nn(-c2ccccc2)c2c1C1(C(=O)N(C)c3ccccc31)C(C#N)=C(N)O2 (centres undefined) | 8.3 | -1.2 | 17.8 | -5.3 | -1.3
CC1(C)Cc2nc(Cl)c(C(N)=O)cc2CO1 | -13.1 | 1.4 | 0.5 | 1.8 | -1.0
SMILES | GDH-TPI inh | Mtb FBA inh | RecA splice inh | PrPC surface inh | BJeLR viability
COc1cc(/C=N/NC(=O)c2cnccn2)ccc1O | 34.5* | -3.5 | -3.0 | -8.9 | 3.6
COc1ccc(C2=NN3C(=O)c4c(ccc(OC)c4OC)C3C2)cc1 (centres undefined) | 36.2* | 1.3 | -1.7 | -11.8 | 12.6
CCOC(=O)C1CSCCS(=O)(=O)N1Cc1ccc(C)cc1 (centres undefined) | x | x | x | 11.5 | x
CC(CC(=O)Nc1ccc2c(c1)c(=O)n(C)n2-c1ccccc1F)c1ccccc1 (centres undefined) | 11.0 | 139.3* | x | -1.1 | x
COCCCn1cnn2c(=O)c3ccccc3nc2c1=O | x | x | x | -4.7 | x
COC(=O)[C@]12C[C@H](CC(=O)N3CCCCC3)C(=O)N(Cc3ccc4c(c3)OCO4)C1=C[C@H](C(C)C)O[C@@H]2C1CC1 | x | x | x | 16.8 | x
O=C(c1ccccc1)[C@@H]1[C@@H](C(=O)c2ccc(F)cc2)[C@@]2(C(=O)Nc3ccccc32)[C@H]2c3ccccc3C=CN12 | 6.3 | -1.8 | 31.4* | -3.4 | 0.1
Cc1cccc(Cl)c1NC(=O)N(C)c1ccccc1 | x | x | x | -7.8 | x
COc1ccc(/C=N/NC(=O)c2cc(-c3ccc(C)cc3C)nc3ccccc23)cc1COC(C)=O | 34.7* | 5.0 | 0.5 | -1.4 | -2.9
COc1cc(NC(=O)c2ccco2)c(OC)cc1NC(=O)Nc1ccc(Cl)cc1 | 31.1* | 6.9 | -4.9 | 2.3 | -0.3
O=C(Cc1ccccc1)Nc1nnc(-c2cccnc2)s1 | x | x | x | 3.9 | x
Cc1nc2ccccn2c(=O)c1NC(=O)c1cccc2ccccc12 | 30.7* | -0.2 | -0.1 | -13.5 | 5.8
COc1ccc2nc(NCCNC(=S)NCCCN3CCOCC3)c(C#N)cc2c1 | -1.9 | 7.8 | -228.6 | 2.7 | -5.8
